Reference: paper PMC11006913

What follows are sequences tested against NKX3-2 (Homo sapiens, UniProt P78367 192-278, P234S) (assay: PBM; 200 nM protein, PBS). Details: dsDNA, one strand shown.
NKX3-2 (Homo sapiens, UniProt P78367 192-278, P234S), sequence (P78367 192-278 P234S): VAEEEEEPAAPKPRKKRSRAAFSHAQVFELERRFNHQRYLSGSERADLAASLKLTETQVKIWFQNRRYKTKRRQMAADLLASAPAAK
For GACGAACC, the binding signal was 10.6 upbm affinity estimate (log intensity, higher = more binding, comparable within an allelic series).
With CCGCGGCA the binding signal was 10.5 upbm affinity estimate (log intensity, higher = more binding, comparable within an allelic series).
In the case of CGCCAGCC, the binding signal is reported as 10.7 upbm affinity estimate (log intensity, higher = more binding, comparable within an allelic series).
GAAGTGTC was tested, and the binding signal was 12.2 upbm affinity estimate (log intensity, higher = more binding, comparable within an allelic series).
In the case of AAGCCGCC, the binding signal is reported as 10.7 upbm affinity estimate (log intensity, higher = more binding, comparable within an allelic series).

The sequences below were run against CRX (Homo sapiens, UniProt O43186 26-111, R41L) (assay: PBM; 200 nM protein, PBS). Details: dsDNA, one strand shown.
CRX, sequence (O43186 26-111 R41L): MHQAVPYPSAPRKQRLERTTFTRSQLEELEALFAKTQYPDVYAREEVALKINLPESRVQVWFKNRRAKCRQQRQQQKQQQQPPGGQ
For ACTAAGCT, the binding signal was 11.4 upbm affinity estimate (log intensity, higher = more binding, comparable within an allelic series).
For CCTAATAC, the binding signal was 10.6 upbm affinity estimate (log intensity, higher = more binding, comparable within an allelic series).
In the case of CTAATGCC, the binding signal is reported as 10.1 upbm affinity estimate (log intensity, higher = more binding, comparable within an allelic series).
In the case of ATCTTAAG, the binding signal is reported as 10.8 upbm affinity estimate (log intensity, higher = more binding, comparable within an allelic series).
ACTAATAC was tested, and the binding signal was 10.7 upbm affinity estimate (log intensity, higher = more binding, comparable within an allelic series).
GCTTAAGA was tested, and the binding signal was 11.1 upbm affinity estimate (log intensity, higher = more binding, comparable within an allelic series).
In the case of CAGATTAC, the binding signal is reported as 12.3 upbm affinity estimate (log intensity, higher = more binding, comparable within an allelic series).
With CGTCTTAA the binding signal was 10.7 upbm affinity estimate (log intensity, higher = more binding, comparable within an allelic series).
In the case of CTTAATGC, the binding signal is reported as 11 upbm affinity estimate (log intensity, higher = more binding, comparable within an allelic series).
With CTTTATCC the binding signal was 10.7 upbm affinity estimate (log intensity, higher = more binding, comparable within an allelic series).
In the case of GTCTTAAC, the binding signal is reported as 10.3 upbm affinity estimate (log intensity, higher = more binding, comparable within an allelic series).
In the case of CGGCTTAG, the binding signal is reported as 11.9 upbm affinity estimate (log intensity, higher = more binding, comparable within an allelic series).
For AGTATTAG, the binding signal was 10.8 upbm affinity estimate (log intensity, higher = more binding, comparable within an allelic series).
In the case of CTTAATAC, the binding signal is reported as 11.3 upbm affinity estimate (log intensity, higher = more binding, comparable within an allelic series).
With AGCTTAAG the binding signal was 11.6 upbm affinity estimate (log intensity, higher = more binding, comparable within an allelic series).
In the case of ATTAAGAC, the binding signal is reported as 11 upbm affinity estimate (log intensity, higher = more binding, comparable within an allelic series).
TAAGACGA was tested, and the binding signal was 10.2 upbm affinity estimate (log intensity, higher = more binding, comparable within an allelic series).
In the case of CGCATTAG, the binding signal is reported as 10.4 upbm affinity estimate (log intensity, higher = more binding, comparable within an allelic series).
For GCTAAGAC, the binding signal was 10.2 upbm affinity estimate (log intensity, higher = more binding, comparable within an allelic series).
With ATTAAGCG the binding signal was 10.8 upbm affinity estimate (log intensity, higher = more binding, comparable within an allelic series).
With GCATTAGC the binding signal was 10.5 upbm affinity estimate (log intensity, higher = more binding, comparable within an allelic series).
With ATAAGCCG the binding signal was 12.3 upbm affinity estimate (log intensity, higher = more binding, comparable within an allelic series).
With CTAAGCTC the binding signal was 11.1 upbm affinity estimate (log intensity, higher = more binding, comparable within an allelic series).
AGCATTAA was tested, and the binding signal was 10.9 upbm affinity estimate (log intensity, higher = more binding, comparable within an allelic series).
For ACGCTTAA, the binding signal was 10.3 upbm affinity estimate (log intensity, higher = more binding, comparable within an allelic series).
With CTAAGCCA the binding signal was 10.7 upbm affinity estimate (log intensity, higher = more binding, comparable within an allelic series).
CCTAAGCC was tested, and the binding signal was 11.2 upbm affinity estimate (log intensity, higher = more binding, comparable within an allelic series).
GGTGTTAA was tested, and the binding signal was 10.2 upbm affinity estimate (log intensity, higher = more binding, comparable within an allelic series).
CCGCTTAA was tested, and the binding signal was 10.9 upbm affinity estimate (log intensity, higher = more binding, comparable within an allelic series).
AGGCTTAG was tested, and the binding signal was 11.6 upbm affinity estimate (log intensity, higher = more binding, comparable within an allelic series).
With CTAATACC the binding signal was 11.2 upbm affinity estimate (log intensity, higher = more binding, comparable within an allelic series).
For ATAATCTA, the binding signal was 12.4 upbm affinity estimate (log intensity, higher = more binding, comparable within an allelic series).
In the case of GTATTAGA, the binding signal is reported as 10.7 upbm affinity estimate (log intensity, higher = more binding, comparable within an allelic series).
In the case of CTTAAGAC, the binding signal is reported as 10.7 upbm affinity estimate (log intensity, higher = more binding, comparable within an allelic series).
With GAGATTAC the binding signal was 12.3 upbm affinity estimate (log intensity, higher = more binding, comparable within an allelic series).

The sequences below were run against NKX3-2 (Homo sapiens, UniProt P78367 192-278) (assay: PBM; 200 nM protein, PBS). Details: dsDNA, one strand shown.
NKX3-2 (Homo sapiens, UniProt P78367 192-278), sequence (P78367 192-278): as the sequence (P78367 192-278 P234S) above, with S43P counted along it
In the case of GACGAACC, the binding signal is reported as 10.5 upbm affinity estimate (log intensity, higher = more binding, comparable within an allelic series).
With CCGCGGCA the binding signal was 10.5 upbm affinity estimate (log intensity, higher = more binding, comparable within an allelic series).
With CGCCAGCC the binding signal was 10.6 upbm affinity estimate (log intensity, higher = more binding, comparable within an allelic series).
For GAAGTGTC, the binding signal was 12.3 upbm affinity estimate (log intensity, higher = more binding, comparable within an allelic series).
For AAGCCGCC, the binding signal was 10.7 upbm affinity estimate (log intensity, higher = more binding, comparable within an allelic series).
